# Hit rate of the full screen: of about 69,000 compounds, about 1,000 (1.4%) showed an effect of 50% or more. What follows is part of a selection rich in strong results, with near analogues and random picks from the rest.
# Tested on: Leishmania donovani
# Assay: Leishmania intramacrophage assay
# Type: functional, organism-based
# Design: scale not given: in the data most compounds retested in dose-response had high values
structure (smiles),measurement,setting,value
O=C(Nc1cnccn1)[C@H]1CC[C@@H]2[C@@H](CCN2Cc2ccccn2)O1.O=C(O)C(F)(F)F,Percent Effect,"30.3 µM, […]",28.13%
CC(O)CCN(C)C(=O)Nc1cccc(F)c1 (stereo not drawn),Percent Effect,"30.3 µM, […]",1.493%
Cl.Clc1cccnc1OC1CCNCC1,Percent Effect,"30.3 µM, […]",14.95%
Cl.Cl.c1ccc2c(c1)C(NC1CCCC1)CC21CCNCC1 (stereo not drawn),Percent Effect,"30.3 µM, […]",32.48%
c1ccc2ncc(CC3CCNCC3)cc2c1,Percent Effect,"30.3 µM, […]",-17.37%
Cl.Clc1ccccc1CN1CCc2nc(C3CCCNC3)ncc2C1 (stereo not drawn),Percent Effect,"30.3 µM, […]",6.249%
Clc1ccccc1C1(c2ccnc(C3CC3)n2)CCNCC1,Percent Effect,"30.3 µM, […]",94.79%
Clc1ccccc1C1(c2ccnc(CC3CC3)n2)CCNCC1,Percent Effect,"30 µM, 30.03 µM",93.39%
Clc1ccccc1C1(c2ccnc(C3CCCC3)n2)CCNCC1,Percent Effect,"30.3 µM, […]",99.4%
Cl.Clc1ccccc1CN1CCc2nc(C3CCNCC3)ncc2C1,Percent Effect,"30.3 µM, […]",3.749%
OC1(CN2CCC(Cc3ncccn3)CC2)CCOCC1,Percent Effect,"30.3 µM, […]",5.693%
Cn1cc(-c2cnc(N3CCOCC3)nc2)cc1C(=O)N1CCCC1,Percent Effect,"30.3 µM, […]",13.22%
O=C(NCc1ccccc1-n1cccn1)N1CCC(N2CCCC2)C1 (stereo not drawn),Percent Effect,30 µM,13.6%
O=S(=O)(NC1=NCN(CCc2ccccc2)CN1)c1ccc(F)cc1,Percent Effect,"30.3 µM, […]",1.728%
CCc1cc(C(=O)N2CCC(C3CCN(c4ncccn4)CC3)C2)on1 (stereo not drawn),Percent Effect,"30.3 µM, […]",4.034%
Cc1nc(NCCc2ccccc2)cc(C(=O)N2CCOCC2)n1,Percent Effect,"30.3 µM, […]",21.35%
CCn1c(-c2ccccc2)nn(CC(=O)NCCc2c[nH]cn2)c1=O,Percent Effect,"30.3 µM, […]",22.36%
Cc1cc(=O)c(C(=O)N(C)Cc2ccc(Cl)c(F)c2)c[nH]1,Percent Effect,"30.3 µM, […]",24.44%
Cc1cnn(C2CCCN(C(=O)c3cn4ccccc4n3)C2)c1 (stereo not drawn),Percent Effect,30 µM,-3.479%
CCNC(=O)CN1CCN(Cc2nc3c(F)cccc3n2CC)CC1,Percent Effect,30 µM,25.75%
Cn1cc(CCCN2CCN(Cc3cccc(O)c3)CC2)cn1,Percent Effect,"30.3 µM, […]",7.791%
Cc1nc(C)c(C)c(NCc2cnn3cccnc23)n1,Percent Effect,"30.3 µM, […]",15.17%
Cc1ccc(O)c(CNc2cccc(CN3CCSCC3)c2)n1,Percent Effect,"30.3 µM, […]",6.923%
Cc1nc(CN2C(=O)CCC23CCN(Cc2cccn2C)CC3)cs1.O=C(O)C(F)(F)F.O=C(O)C(F)(F)F,Percent Effect,"30.3 µM, […]",2.496%
N#CCCN(CC1CCOC1)Cn1ccc(-c2ccccc2)n1 (stereo not drawn),Percent Effect,"30.3 µM, […]",16.63%
CC(C)c1n[nH]c(C(=O)Nc2ccncc2)c1Br,Percent Effect,"30 µM, 30.03 µM",62.71%
CC(C)c1n[nH]c(C(=O)NC(C)c2ccncc2)c1Br (stereo not drawn),Percent Effect,30 µM,13.54%
COc1ccncc1NC(=O)c1[nH]nc(C(C)C)c1Br,Percent Effect,"30.3 µM, […]",16.78%
OC1COCCN(Cc2cc(-c3ccccc3OC(F)(F)F)no2)C1 (stereo not drawn),Percent Effect,"30.3 µM, […]",-21.47%
NC1CCCCN(Cc2cc(-c3ccccc3OC(F)(F)F)no2)C1 (stereo not drawn),Percent Effect,"30.3 µM, […]",99.07%
N[C@@H]1CCN(Cc2cc(-c3ccccc3OC(F)(F)F)no2)C[C@H]1O,Percent Effect,"30.3 µM, […]",12.53%
COc1ccc(C)cc1CN1CCC(c2cc3ncccc3cn2)CC1.Cl,Percent Effect,"30.3 µM, […]",41.3%
CS(=O)(=O)N1CCC(C(=O)Nc2nnc(C(F)(F)F)[nH]2)CC1,Percent Effect,"30.3 µM, […]",1.048%
COC[C@@H]1CCCN1C(=O)c1cc(-c2ccc(OC)cc2)n[nH]1,Percent Effect,"30.3 µM, […]",15.18%
CN1CCC(N(Cc2ccco2)S(=O)(=O)c2ccc(Cl)cc2)CC1,Percent Effect,"30.3 µM, […]",24.1%
Cc1nnc(CN(C)S(=O)(=O)c2ccc(Br)cc2Cl)n1C,Percent Effect,"30.3 µM, […]",25.06%
CN(Cc1nnc2n1CCC2)S(=O)(=O)c1cc(Br)ccc1Br,Percent Effect,"30.3 µM, […]",22.5%
CN1CCC(N(Cc2ccco2)S(=O)(=O)c2cc(Br)ccc2Br)CC1,Percent Effect,"30.3 µM, […]",95.6%
O=c1cc(CN(Cc2ccco2)C2CC2)nc2ccc(Br)cn12,Percent Effect,"30.3 µM, […]",12.01%
CN1CCC(N(Cc2ccco2)S(=O)(=O)c2ccc(Br)cc2Cl)CC1,Percent Effect,"30.3 µM, […]",87.02%
Cc1ccc(NCCCNC(=O)C2CCCN(Cc3ccco3)C2)nc1 (stereo not drawn),Percent Effect,"30.3 µM, […]",-17.24%
Cc1nc(CN(C)c2nccc(C(F)(F)F)n2)cs1,Percent Effect,"30.3 µM, […]",5.886%
Cc1cnn(CCNc2nc(C)cc(N(C)C)n2)c1,Percent Effect,"30.3 µM, […]",-24.91%
CC(C)c1ccc(/C=C/CC(=O)NC2CCN(C(N)=O)CC2)cc1,Percent Effect,"30.3 µM, […]",-5.908%
CC(C)c1ccc(/C=C/CC(=O)NC2CCN(C(N)=O)C2)cc1 (stereo not drawn),Percent Effect,"30.3 µM, […]",6.492%
COCCN1CCC(NC(=O)C/C=C/c2ccc(C(C)C)cc2)CC1,Percent Effect,"30.3 µM, […]",51.69%
O=C(CC1CC1)N1CCN(Cc2ccncc2)c2ncccc2C1.O=C(O)C(F)(F)F.O=C(O)C(F)(F)F,Percent Effect,"30.3 µM, […]",-1.398%
CCc1cc(C(=O)N2CCC3(CCCN(CC4CC4)C3=O)C2)cs1 (stereo not drawn),Percent Effect,"30.3 µM, […]",12.28%
O=C1NCCCc2c1oc1ccc(O)c(CN3CCOCC3)c21,Percent Effect,"30.3 µM, […]",56.93%
Oc1ccc2oc3c(c2c1CN1CCOCC1)CCCC3,Percent Effect,"30.3 µM, […]",27.1%
NC(=O)C1CN(Cc2c(O)ccc3oc4c(c23)CCCC4)CCO1 (stereo not drawn),Percent Effect,"30.3 µM, […]",24.24%
Cc1nc(CNCC2CN(C)CCO2)cs1 (stereo not drawn),Percent Effect,"30 µM, 30.03 µM",33.12%
CN1CCOC(CNCc2csc(C3CCCCC3)n2)C1 (stereo not drawn),Percent Effect,30 µM,56.43%
CN1CCOC(CNCc2csc(C3CCCC3)n2)C1 (stereo not drawn),Percent Effect,30 µM,13.96%
COc1ccc(CN2C[C@@H]3CC[C@H](C2)N(Cc2snnc2C)C3)cc1,Percent Effect,"30.3 µM, […]",-20.42%
CS(=O)(=O)NCC1(c2ccccc2Br)CC1,Percent Effect,"30.3 µM, […]",-0.01271%
NS(=O)(=O)NCC1(c2ccccc2Br)CC1,Percent Effect,"30.3 µM, […]",94.29%
CN(C)S(=O)(=O)NCC1(c2ccccc2Br)CC1,Percent Effect,"30.3 µM, […]",-4.461%
CC(C)(O)c1cc(CC2(NCc3ccccc3Cl)COC2)no1,Percent Effect,"30.3 µM, […]",25.25%
CC(NCc1cn(CCC(N)=O)c2ccccc12)c1nncn1C (stereo not drawn),Percent Effect,"30.3 µM, […]",-7.777%
CC(C)n1cnnc1CCNCc1cn(CCC(N)=O)c2ccccc12,Percent Effect,"30.3 µM, […]",32.43%
Cc1ccc(C(C)NCc2cn(CCC(N)=O)c3ccccc23)cc1C (stereo not drawn),Percent Effect,"30.3 µM, […]",88.97%
O=C(Cn1c(=O)nc2n1C(=O)N(c1ccccc1)C2)NC1CCCCC1,Percent Effect,"30.3 µM, […]",-29.26%
COc1ccccc1CN1C(=O)O[C@@H]2CN(Cc3cccc(C)n3)C[C@@H]21,Percent Effect,"30.3 µM, […]",-18.87%
CC(C)c1nnc2n1CC(CNCc1nc3ccccc3s1)CC2 (stereo not drawn),Percent Effect,"30.3 µM, […]",-6.919%
O=C(Nc1c(N2CCCC2)cccc1N1CCCC1)c1cnsn1,Percent Effect,"30.3 µM, […]",-91.54%
O=C(Nc1c(N2CCCC2)cccc1N1CCCC1)c1cnccn1,Percent Effect,"30.3 µM, […]",2.563%
O=C(Nc1c(N2CCCC2)cccc1N1CCCC1)c1ccccn1,Percent Effect,"30.3 µM, […]",56.83%
